# Test results reported in PubChem BioAssay (NCI).
# Compounds without any hit were thinned out: in the full panel of roughly 83,000, 20% have a hit.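 Cells were grown in 96-well plates and exposed to the test compound at a single concentration for 48 hours; results are reported as percent growth, with values below 10 considered active.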 Values without a mark were called inactive. Activity calls are given as the source filed them.
# System: NCI-H522 lung
# Test: NCI-60 one-dose screen, 48 h (100 = growth as untreated, 0 = no growth, -100 = all killed)
# Settings: 10 µM unless noted
# Description: Growth inhibition of the NCI-H522 human Non-Small Cell Lung tumor cell line is measured as a screen for anti-cancer activity. Cells are grown in 96 well plates and exposed to the test compound for 48 hours. Compounds are tested at a single concentration, which is 10^-5 M for most compounds. The reported endpoint is percent growth (GI% or GIPRCNT), where numbers from 0 - 100% represent growth inhibition, and numbers from -100% - 0 represent cell death. For example, a value of 40 represents 60% growth inhibition. A value of 0 means no net growth occurred over the course of the experiment. A value of -40 indicates 40% of cells at the beginning of the experiment died by the end of the experiment. A value of -100 means all cells are dead at the end of the experiment.
# NCI-60 Human Tumor Cell Lines Screen was performed using the standard one-dose NCI protocol, which is described in more detail at https://dtp.cancer.gov/discovery_development/nci-60/default.htm.
# Compounds with GIPRCNT values below 10 were considered active. Activity score was based on GIPRCNT using the following formula: […]
# Score is 0 for GIPRCNT values of 100 or above, 50 for GIPRCNT values of 0, and 100 for GIPRCNT values of -100.
row,SMILES,growth
1,CC[C@H](CC[C@@H](C)[C@H]1CC[C@H]2[C@@H]3CC(=O)C4=CC(=O)/C(=C/c5ccc([N+](=O)[O-])cc5)C[C@]4(C)[C@H]3CC[C@]12C)C(C)C,97.4%
2,O=C(Nc1ccc(Cl)c(C(F)(F)F)c1)Nc1ccc2oc(=O)ccc2c1,20.3%
3,N#Cc1c(-c2ccc(Br)cc2)cc(-c2c[nH]c3ccccc23)nc1N,11%
4,O=C(O)c1ccc(-n2c(=O)n(-c3cccc(C(F)(F)F)c3)c(=O)c3cc(-c4ccc(F)cc4F)ccc32)cc1,-7.88% (active)
5,NCCNC(=O)c1cccc(COc2ccccc2NC(=O)c2cc(Br)c(Br)[nH]2)c1,93.2%
6,CCN(CC)c1ccc(/C=N/NC(=O)c2ccc(NS(C)(=O)=O)cc2)cc1,21.8%
7,C=CCSC1=NC2C(N(CC)C(=O)N2CC)N1/N=C/C=C/c1ccccc1OC (stereo not given),57.2%
8,COCCOc1ccc2ncc(C#Cc3cncc(C(=O)Nc4ccc(CN5CCN(C)CC5)c(C(F)(F)F)c4)c3)n2n1,-56.4% (active)
9,Cc1ccc2c(n1)C(=O)C(Cl)=C(Nc1ccccc1C(=O)OC(C)(C)C)C2=O,-33.8% (active)
10,CC(C)(C)OC(=O)NCc1ccc(CNc2c([N+](=O)[O-])cnc3ccccc23)cc1,62.4%
11,CCOC(=O)c1c(NC(=O)c2ccc(C(F)(F)F)cc2)sc2c3c(ccc12)OCN(C)C3,-60.3% (active)
12,O=c1[nH][nH]c(-c2ccc(F)cc2)c1-c1nc2ccccc2s1,92.9%
13,CCCCSC1=C(Cl)CN(c2ccc(Cl)cc2)C1=O,-4.15% (active)
14,NC(=O)n1c(=O)n(-c2cccc(C(F)(F)F)c2)c(=O)c2cc(-c3ccc(F)cc3F)ccc21,-11.2% (active)
15,N#Cc1cnc2ccc(-c3cnc4n[nH]nc4c3)cc2c1N1CCc2cc(F)c(Cl)cc21,-10.1% (active)
16,Cc1c(C(=O)/C=C/c2ccc(Cl)cc2)nnn1-c1ccc2oc(=O)ccc2c1,88.8%
17,Clc1cccc(/C=N/Nc2nc(N/N=C/c3cccc(Cl)c3)nc(N3CCOCC3)n2)c1,13.9%
18,CC(Nc1ncnc2ccc(-c3cnc4cnccn34)cc12)c1ccccc1 (stereo not given),27.3%
19,COc1ccc2c(c1)c(/C=N/Nc1ccnc3cc(Cl)ccc13)cn2C,-65.4% (active)
20,CC(=O)c1c([Si](C)(C)C)c2cc(C#N)ccn2c1C(=O)c1ccc(Br)cc1,70.5%

row,SMILES,growth
1,C/C(=N\NC(=O)/C=C/CC(=O)O)c1nnn(-c2ccc([N+](=O)[O-])cc2)c1C,98.6%
2,O=C(COc1ccc(/C=C2\C(=O)Nc3ccc(F)cc32)cc1)Nc1ccccc1,93.9%
3,COc1ccccc1/C=C1\Oc2ccc(O)c(O)c2C1=O,89.1%
4,Cc1ccc(C)c(NC2=C(Cl)C(=O)c3nc(C)ccc3C2=O)c1,-35.9% (active)
5,O=C(CCCCCCNC(=O)C(O)(O)C(F)(F)F)Nc1ncc(-c2ccc(Br)cc2)s1,-44.9% (active)
6,C/C(=N\NC(N)=S)c1nnn(-c2ccc([N+](=O)[O-])cc2)c1C,89.6%
7,O=C1[C@@H]2Cc3c([nH]c4ccccc34)[C@H](c3ccc(Br)cc3)N2C(=O)CN1C1CCN(Cc2c(Cl)cccc2Cl)CC1,91.7%
8,CN1CCN(Cc2ccc(NC(=O)c3cncc(C#Cc4cnc5ccc(OCCCS(C)(=O)=O)nn45)c3)cc2C(F)(F)F)CC1,-76% (active)
9,Brc1cc(-c2cc(-c3ccc4c(c3)OC=CO4)[nH]n2)cs1,81.3%
10,CCOC(=O)c1c(NC(=O)c2cccc(C(F)(F)F)c2)sc2c1CCC(=O)C2,-4% (active)
11,N#Cc1c(-c2cccs2)cc(-c2cnccn2)nc1SCC(=O)N/N=C/c1ccncc1,96.1%
12,COc1ccc(C(C)=C(c2ccc(OCCN(C)C)cc2)c2ccc(OCCN(C)C)cc2)cc1,-60.1% (active)
13,CCCCCc1ccc(S(=O)(=O)Nc2cc(-c3csc(N)n3)ccc2OC)cc1,84.9%
14,O=C(CSc1nc2ccccc2c(=O)n1-c1ccccc1)Nc1ccc(S(=O)(=O)Nc2nccs2)cc1,26.7%
15,COc1ccc2[nH]cc(/C=N/Nc3ccnc4cc(Cl)ccc34)c2c1,-62.4% (active)
16,Cc1ccc2c(n1)C(=O)C(Cl)=C(Nc1cccc(C(F)(F)F)c1)C2=O,-28.8% (active)
17,CN1CCN(c2ccc(Nc3nc(NCCNC(=O)c4ccc(F)cc4)c4sccc4n3)cc2)CC1,68.1%
18,O=C(N/N=C\c1ccc([N+](=O)[O-])cc1)c1ccc2nc(-c3ccc(Br)cc3)[nH]c2c1,5.47% (active)
19,CCNC(=O)Oc1ccc(/C(=C(/C)c2ccc(OC)cc2)c2ccc(OCCN3CCCCCC3)cc2)cc1,93.1%
20,O=C(/C=C/Nc1ccc(S(=O)(=O)Nc2ncccn2)cc1)c1ccc(N=Cc2c(O)[nH]c3ccccc23)cc1,98.7%
